SMILES strings stand for the structures.

High affinity nerve growth factor receptor (Homo sapiens), sequence (P04629 33-796 limits assumed): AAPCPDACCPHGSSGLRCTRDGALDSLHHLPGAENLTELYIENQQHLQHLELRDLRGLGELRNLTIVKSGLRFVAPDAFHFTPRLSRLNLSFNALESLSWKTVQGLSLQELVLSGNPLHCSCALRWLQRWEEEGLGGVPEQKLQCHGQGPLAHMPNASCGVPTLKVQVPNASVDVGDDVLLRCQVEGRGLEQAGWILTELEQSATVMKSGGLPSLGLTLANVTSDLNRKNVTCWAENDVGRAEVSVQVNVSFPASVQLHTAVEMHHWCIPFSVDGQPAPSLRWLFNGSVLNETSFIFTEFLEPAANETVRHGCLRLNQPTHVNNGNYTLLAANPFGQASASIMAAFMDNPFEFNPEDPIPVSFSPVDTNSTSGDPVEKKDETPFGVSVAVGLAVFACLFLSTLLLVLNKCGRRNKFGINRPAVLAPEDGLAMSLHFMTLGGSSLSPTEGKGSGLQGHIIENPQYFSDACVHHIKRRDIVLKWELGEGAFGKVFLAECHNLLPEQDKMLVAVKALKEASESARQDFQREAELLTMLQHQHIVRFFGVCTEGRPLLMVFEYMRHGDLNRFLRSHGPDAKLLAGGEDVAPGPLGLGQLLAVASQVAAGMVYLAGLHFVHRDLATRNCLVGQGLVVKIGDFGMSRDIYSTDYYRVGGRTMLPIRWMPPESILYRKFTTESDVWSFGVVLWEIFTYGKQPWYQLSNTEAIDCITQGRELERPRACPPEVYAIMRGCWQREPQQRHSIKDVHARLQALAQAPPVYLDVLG

The first assay addresses High affinity nerve growth factor receptor (Homo sapiens) (UniProt P04629). Particulars: at 1 µM.
With `CS(=O)(=O)CCNCc1ccc(-c2ccc3ncnc(Nc4ccc(OCc5cccc(F)c5)c(C(F)(F)F)c4)c3c2)o1`, the inhibition is -0.52%.
Take `Fc1cccc(COc2ccc(Nc3ncnc4sc(-c5cccs5)cc34)cc2Cl)c1`: the inhibition was 2.88%.
As for `CC1=C(C(=O)Nc2ccc3[nH]ncc3c2)C(c2ccc3ccccc3c2)CC(=O)N1` (stereo unspecified), the inhibition stood at 2.53%.
The same measure, in the same setting: as for `CS(=O)(=O)CCNCc1ccc(-c2ccc3ncnc(Nc4ccc(OCc5ccccc5)c(Cl)c4)c3c2)o1`, the figure is 4.84%; as for `Cc1cc(O)cc(C)c1/C=C/c1cncc(-c2nn[nH]n2)c1`, 3.5%; as for `O=C1Nc2ccc(C(=O)c3ccco3)cc2C1=Cc1cc(Cl)c(O)c(Cl)c1`, 21%.
On the same count and under the same terms, as for `COc1cc(C)c(NC(=O)CN(C)C)cc1Nc1nc(Nc2cccc(F)c2C(N)=O)c2cc[nH]c2n1`, the figure is 13%; as for `NC(=O)c1ccc(-c2nc(-c3ccccn3)c(-c3ccc4c(c3)OCO4)[nH]2)cc1`, 3.43%; as for `CCn1c(-c2nonc2N)nc2cnc(Oc3cccc(NC(=O)c4ccc(OCCN5CCOCC5)cc4)c3)cc21`, -0.09%.
As for `COc1cc2ncn(-c3cc(O[C@H](C)c4ccccc4Cl)c(C(N)=O)s3)c2cc1OC`, the inhibition worked out at 12.4%.
With `Cc1ccc(C(=O)NC2CCCCC2)cc1-c1ccc(C(=O)NCC2CC2)cc1`, the inhibition turned out to be 2.19%.
On the same count and under the same terms, with `CCn1c(-c2nonc2N)nc2c(C#CC(C)(C)O)nc(CN3CCCC3)cc21` the figure was -1.66%; with `Cc1nn(C)c2cc(N(C)c3ccnc(Nc4cccc(S(N)(=O)=O)c4)n3)ccc12`, 6.3%; with `COc1cc2ncn(-c3cc(OCc4ccccc4Cl)c(C(N)=O)s3)c2cc1OC`, 2.92%.
`COc1ccc2cc(-c3c(-c4ccncc4)nc(-c4ccc([S+](C)[O-])cc4)n3C)ccc2c1` (stereo unspecified): the inhibition came to 1.74%.
In the case of `COc1ccc(-c2ccncc2)cc1C(N)=O`, the inhibition stood at 6.42%.
With `CCc1cccc(NC(=O)Nc2ccc(Oc3ccc4nc(NC(=O)OC)[nH]c4c3)cc2)c1`, the inhibition came to 43.7%.
Take `O=C1NC(=O)C(c2ccc(Cl)cc2)=C1Nc1ccc(Cl)c(C(=O)O)c1`: the inhibition turned out to be 0.46%.
With `CCn1c(-c2nonc2N)nc2cncc(C(=O)N3CCNCC3)c21`, the inhibition came to 4.86%.
In the case of `CN(C)c1cc2c(Nc3ccc4nc(Cc5ccccc5)[nH]c4c3)ncnc2cn1`, the inhibition is 3.31%.
On to `Nc1nc(-c2ccc3c(c2)C(=Cc2cc(Br)c(O)c(Br)c2)C(=O)N3)cs1`, for which the inhibition is 2.45%.
The same measure, in the same setting: with `Nc1nc(-c2ccccn2)c(-c2ccc3ncccc3n2)s1` the figure was 1.12%; with `Nc1ncnc2occ(-c3ccc(NC(=O)Nc4cc(C(F)(F)F)cc(C(F)(F)F)c4)cc3)c12`, 94.1%; with `NS(=O)(=O)c1cccc(-c2ccc3c(NC(=O)C4CC4)n[nH]c3c2)c1`, 1.21%.
`CCN1CCC(CC(=O)Nc2n[nH]c3nc(-c4cccs4)c(Br)cc23)CC1`: the inhibition is 0.88%.
Regarding `Cc1cccc(-c2n[nH]cc2-c2ccc3ncccc3n2)n1`, the inhibition is -0.2%.
In the case of `COC(=O)Nc1nc2cc(Oc3cccc(NC(=O)Nc4cc(C(F)(F)F)ccc4F)c3)ccc2[nH]1`, the inhibition was -0.96%.
With `CNC(=O)c1cncc(/C=C/c2c(Cl)cccc2Cl)c1`, the inhibition was determined as 6.89%.
On to `Cc1nnc(-c2ccc(C)c(-c3ccc(C(=O)Nc4cccc(C#N)c4)cc3)c2)o1`, for which the inhibition was -1.21%.
Consider `CC(=O)Nc1cccc(C#Cc2cncnc2Nc2ccc(OCc3cccc(F)c3)c(Cl)c2)n1`, for which the inhibition is -2.48%.
The same measure, in the same setting: as for `O=C1NC(=O)C(c2cccc(Cl)c2)=C1Nc1ccc(O)c(Cl)c1`, the figure is 2.57%.
For `CC(C)=Cc1cccc2c1/C(=N/Nc1ccc(S(N)(=O)=O)cc1)C(=O)N2`, the inhibition came out at 51.5%.
As to `COc1cc2ncn(-c3cc(OCc4ccccc4C(F)(F)F)c(C(N)=O)s3)c2cc1OC`, the inhibition came out at 5.01%.

The target of the next assay is BDNF/NT-3 growth factors receptor (Homo sapiens) (UniProt Q16620). Particulars: at 0.1 µM.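 Further: each value is a mean percent inhibition of TrkB kinase.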
BDNF/NT-3 growth factors receptor (Homo sapiens), sequence (Q16620 32-822 limits assumed): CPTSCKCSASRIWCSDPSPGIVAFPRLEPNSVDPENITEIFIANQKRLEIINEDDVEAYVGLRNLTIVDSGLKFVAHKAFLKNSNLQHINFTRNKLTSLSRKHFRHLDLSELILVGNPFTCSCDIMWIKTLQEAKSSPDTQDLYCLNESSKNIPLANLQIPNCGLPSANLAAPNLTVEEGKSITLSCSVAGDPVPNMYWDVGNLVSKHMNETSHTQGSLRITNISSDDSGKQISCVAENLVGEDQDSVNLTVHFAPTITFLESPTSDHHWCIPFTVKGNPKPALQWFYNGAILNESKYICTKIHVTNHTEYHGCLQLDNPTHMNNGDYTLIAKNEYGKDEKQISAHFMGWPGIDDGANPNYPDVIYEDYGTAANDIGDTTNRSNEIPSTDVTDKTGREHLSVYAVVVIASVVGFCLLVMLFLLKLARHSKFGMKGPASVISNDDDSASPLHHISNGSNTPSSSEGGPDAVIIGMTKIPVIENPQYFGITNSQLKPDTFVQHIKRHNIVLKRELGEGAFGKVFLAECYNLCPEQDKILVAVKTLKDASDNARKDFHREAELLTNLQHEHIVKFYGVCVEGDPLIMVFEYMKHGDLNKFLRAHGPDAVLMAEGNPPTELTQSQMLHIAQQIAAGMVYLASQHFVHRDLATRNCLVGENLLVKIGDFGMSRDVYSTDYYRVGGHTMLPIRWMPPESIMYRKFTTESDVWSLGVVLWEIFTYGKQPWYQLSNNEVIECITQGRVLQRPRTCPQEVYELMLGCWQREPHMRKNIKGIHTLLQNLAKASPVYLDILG
`CS(=O)(=O)CCNCc1ccc(-c2ccc3ncnc(Nc4ccc(OCc5cccc(F)c5)c(C(F)(F)F)c4)c3c2)o1`: the inhibition is 2.14%.
As for `Fc1cccc(COc2ccc(Nc3ncnc4sc(-c5cccs5)cc34)cc2Cl)c1`, the inhibition turned out to be 1.85%.
For the molecule `CC1=C(C(=O)Nc2ccc3[nH]ncc3c2)C(c2ccc3ccccc3c2)CC(=O)N1` (stereo unspecified), the inhibition stood at 1.18%.
Regarding `CS(=O)(=O)CCNCc1ccc(-c2ccc3ncnc(Nc4ccc(OCc5ccccc5)c(Cl)c4)c3c2)o1`, the inhibition turned out to be 2.92%.
Same read-out and setting: with `Cc1cc(O)cc(C)c1/C=C/c1cncc(-c2nn[nH]n2)c1` the figure was 3.7%; with `O=C1Nc2ccc(C(=O)c3ccco3)cc2C1=Cc1cc(Cl)c(O)c(Cl)c1`, 5.68%; with `COc1cc(C)c(NC(=O)CN(C)C)cc1Nc1nc(Nc2cccc(F)c2C(N)=O)c2cc[nH]c2n1`, 2.25%.
As for `NC(=O)c1ccc(-c2nc(-c3ccccn3)c(-c3ccc4c(c3)OCO4)[nH]2)cc1`, the inhibition was determined as 1.54%.
With `CCn1c(-c2nonc2N)nc2cnc(Oc3cccc(NC(=O)c4ccc(OCCN5CCOCC5)cc4)c3)cc21`, the inhibition was 3.18%.
As for `COc1cc2ncn(-c3cc(O[C@H](C)c4ccccc4Cl)c(C(N)=O)s3)c2cc1OC`, the inhibition amounted to 8.25%.
Take `Cc1ccc(C(=O)NC2CCCCC2)cc1-c1ccc(C(=O)NCC2CC2)cc1`: the inhibition amounted to 0.88%.
Regarding `CCn1c(-c2nonc2N)nc2c(C#CC(C)(C)O)nc(CN3CCCC3)cc21`, the inhibition was -0.98%.
Consider `Cc1nn(C)c2cc(N(C)c3ccnc(Nc4cccc(S(N)(=O)=O)c4)n3)ccc12`, for which the inhibition amounted to 2.64%.
As for `COc1cc2ncn(-c3cc(OCc4ccccc4Cl)c(C(N)=O)s3)c2cc1OC`, the inhibition stood at 2.11%.
`COc1ccc2cc(-c3c(-c4ccncc4)nc(-c4ccc([S+](C)[O-])cc4)n3C)ccc2c1` (stereo unspecified): the inhibition amounted to 0.67%.
Still for that read-out and setting: as for `COc1ccc(-c2ccncc2)cc1C(N)=O`, the figure is 3.52%; as for `CCc1cccc(NC(=O)Nc2ccc(Oc3ccc4nc(NC(=O)OC)[nH]c4c3)cc2)c1`, 21.4%.
As for `O=C1NC(=O)C(c2ccc(Cl)cc2)=C1Nc1ccc(Cl)c(C(=O)O)c1`, the inhibition is 1.23%.
Regarding `CCn1c(-c2nonc2N)nc2cncc(C(=O)N3CCNCC3)c21`, the inhibition is 3.21%.
Same read-out and setting: with `CN(C)c1cc2c(Nc3ccc4nc(Cc5ccccc5)[nH]c4c3)ncnc2cn1` the figure was 3.89%; with `Nc1nc(-c2ccc3c(c2)C(=Cc2cc(Br)c(O)c(Br)c2)C(=O)N3)cs1`, 1.16%.
As to `Nc1nc(-c2ccccn2)c(-c2ccc3ncccc3n2)s1`, the inhibition is 2.11%.
Turning to `Nc1ncnc2occ(-c3ccc(NC(=O)Nc4cc(C(F)(F)F)cc(C(F)(F)F)c4)cc3)c12`, the inhibition was found to be 42.3%.
As to `NS(=O)(=O)c1cccc(-c2ccc3c(NC(=O)C4CC4)n[nH]c3c2)c1`, the inhibition is 0.07%.
The same measure, in the same setting: with `CCN1CCC(CC(=O)Nc2n[nH]c3nc(-c4cccs4)c(Br)cc23)CC1` the figure was -0.35%; with `Cc1cccc(-c2n[nH]cc2-c2ccc3ncccc3n2)n1`, -0.22%.
Take `COC(=O)Nc1nc2cc(Oc3cccc(NC(=O)Nc4cc(C(F)(F)F)ccc4F)c3)ccc2[nH]1`: the inhibition is -0.54%.
As for `CNC(=O)c1cncc(/C=C/c2c(Cl)cccc2Cl)c1`, the inhibition was determined as 2.99%.
For the molecule `Cc1nnc(-c2ccc(C)c(-c3ccc(C(=O)Nc4cccc(C#N)c4)cc3)c2)o1`, the inhibition was 1.33%.
For the molecule `CC(=O)Nc1cccc(C#Cc2cncnc2Nc2ccc(OCc3cccc(F)c3)c(Cl)c2)n1`, the inhibition was -1.79%.
Same read-out and setting: with `O=C1NC(=O)C(c2cccc(Cl)c2)=C1Nc1ccc(O)c(Cl)c1` the figure was -0.13%; with `CC(C)=Cc1cccc2c1/C(=N/Nc1ccc(S(N)(=O)=O)cc1)C(=O)N2`, 22.4%.
For the molecule `COc1cc2ncn(-c3cc(OCc4ccccc4C(F)(F)F)c(C(N)=O)s3)c2cc1OC`, the inhibition turned out to be 6.06%.

Source of the values: ChEMBL document CHEMBL1961873, “Compounds: GSK PKIS; Assays: Nanosyn kinase panel” (2012).
